PubChem BioAssay AID1345082 (National Center for Advancing Translational Sciences (NCATS), 2018)
Values joined by “and” are separate entries in the source; they are usually repeats but may differ in a detail not shown here. Equal values may be shown once. Screen size: about 94,000 compounds; about 4,000 (4.3%) were called active. Entries that show only a call come without a potency. Inconclusive results (about 29%) are left out. The call rests on the fitted dose curve; in most records, active means well fitted inhibition curve with a large enough effect; inconclusive means small, poorly fitted or top-dose-only effect; inactive means no such curve, though single readings can be large or run the other way. The full list was thinned out, with actives kept by preference.

assay: Cytotoxic Profiling in NIH 3T3 Cell Line of Diverse Libraries Using Quantitative High-Throughput Screening; details: NIH 3T3 viability, CellTiter-Glo ATP luminescence, 48-72 h; series mostly up to 96.7 µM; further: nearly all actives have a fitted effect of over 55% in size
Method in brief: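 Cytotoxicity is measured as loss of cellular ATP: NIH 3T3 cells (400/well) are exposed to compound for 48 or 72 hr at 37 °C, then CellTiter-Glo luminescence is imaged after 10 min at room temperature.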
Potency means the concentration at half of the fitted maximal effect.

Row | SMILES | Potency
1 | CC(=O)N1CCN(C(=O)c2ccc3nc(-c4ccncc4)oc3c2)CC1 | inactive
2 | O=C(c1cn[nH]c1)N1CC2(CN(Cc3cccc(Cl)c3)CC2COc2ccccc2)C1 (configuration not stated) | 79.4 µM (active)
3 | O=C(NCc1ccccn1)c1ccc2oc(-c3cccnc3)nc2c1 | inactive
4 | COc1ccccc1C(=O)N1CCC2(CC1)C(=O)Nc1ccccc12 | inactive
5 | Cc1cc(C)n(CCCN(C)C(=O)C2C3C(=O)N(CCC(C)C)C[C@@]34C=C[C@@H]2O4)n1 (some centres not stated) | inactive
6 | CCn1c(=O)c2ccnn2c2ccc(C(=O)NCc3ccc(N4CCOCC4)cc3)cc21 | inactive
7 | CN1c2cc(C(=O)Nc3ccc(F)cc3)ccc2C(=O)N2CCCCC21 (configuration not stated) | inactive
8 | Cn1nc2n(c1=O)CCN(S(=O)(=O)c1ccc(C#N)cc1)CC2 | inactive
9 | COc1ccc(-c2cccc(C(=O)N3CCN(C(=O)c4ccc(Cl)nc4)CC3)c2)nn1 | inactive
10 | COCCC1(NC(=O)c2ccccc2)CCN(Cc2ccc(F)cc2F)CC1 | inactive
11 | CCCc1nc(NCC(c2ccccn2)N2CCOCC2)c2cnn(C)c2n1 (configuration not stated) | inactive
12 | O=C1CC(c2ccccc2)N(Cc2ccncc2)CCCN(Cc2cccnc2)CCN1 (configuration not stated) | inactive
13 | Cc1cc(=O)n(CC(=O)NCCc2ccc(Cl)cc2)c(N2CCc3ccccc3C2)n1 | 25.1 µM (active)
14 | O=C1CCN(C2CCCC2)CCOCCN1 | inactive
15 | COCCOCC(=O)N1CCC2(CC1)CC(N(C(=O)c1ccccc1)C1CC1)CCO2 (configuration not stated) | inactive
16 | Cc1cc(C(=O)N[C@H](C)c2c(-c3ccc(F)cc3)noc2C(=O)O)nn1C | inactive
17 | CC(=O)N1CCC[C@@H]1C(=O)N1CCC(N2CCOC2=O)CC1 | inactive
18 | COc1ccc(C(=O)N2CCC(CCn3c(C)cnc3C3CC3)CC2)cc1 | inactive
19 | CC(C)c1ccc(CN2CCc3nc(N(C)C)[nH]c(=O)c3CC2)cc1 | inactive
20 | COC(=O)[C@@H]1C[C@H](NC(=O)c2c(Cl)cccc2Cl)CN1C | inactive
21 | O=C(C1CCCC1)N1C[C@@H](CO)[C@H](c2ccncc2)C1 | inactive

Row | SMILES | Potency
22 | CCCCC(=O)N1CCC(OC2CCN(S(C)(=O)=O)CC2)CC1 | inactive
23 | O=C(Nc1ccccc1)N1CCC(C(=O)N2CCC(N3CCOCC3=O)CC2)CC1 | inactive
24 | CCN1c2cc(C(=O)Nc3ccc(F)c(Cl)c3)ccc2C(=O)N2CCCCC21 (configuration not stated) | 25.1 µM (active)
25 | O=C(CN1CCCC1=O)NCC1Cn2cccc2C(=O)N1Cc1ccccc1 (configuration not stated) | inactive
26 | Nc1nc(CCCNC(=O)C2NCCc3[nH]cnc32)cs1 (configuration not stated) | inactive
27 | CC(C)(CC(=O)O)CC(=O)N[C@H]1CO[C@H]2[C@@H]1OC[C@@H]2n1nnnc1-c1ccccc1 | inactive
28 | O=C(NC[C@H]1COCc2nc3cc(C(F)(F)F)ccc3n21)c1cnccn1 | inactive
29 | COc1ccc(C(=O)N2CCCC2C(=O)N2CCCC2c2nc3ccncc3[nH]2)cc1 (configuration not stated) | inactive
30 | COC(=O)[C@@H]1C[C@H](NC(=O)c2cc(OC)nc(OC)n2)CN1C | inactive
31 | COc1ccc(NC(=O)CC2CCOCC2)cc1 | inactive
32 | COc1ccc(-c2nc3ccncc3[nH]2)cc1 | 10 µM (active) and 17.8 µM (active)
33 | CC(=O)N1CCC(NC[C@@H]2C=C(C)[C@H](Cc3nc4ccccc4n3C)C[C@H]2C(C)C)CC1 | inactive
34 | CC(C)(C)c1ccc(C(=O)N2C[C@@H](CO)[C@H](c3ccccn3)C2)cc1 | inactive
35 | Cn1ncc2c(C(=O)NCc3ccc(F)cc3)cc(-c3cccc(C(F)(F)F)c3)nc21 | inactive
36 | O=C1NC[C@@H](CCC(=O)N2CCN(c3ccccn3)CC2)N2C[C@@H](NCc3ccccc3)C[C@@H]12 | inactive
37 | O=C(CC1COCCN1)N1CCC(OCc2cccnc2)CC1 (configuration not stated) | inactive
38 | CC(=O)N1Cc2ccccc2CC2(CCN(Cc3cccnc3)CC2)C1 | inactive
39 | CC(C)(C)OCC1CN(Cc2cccs2)C(=O)c2cccnc2O1 (configuration not stated) | inactive
40 | Cc1noc(C)c1[S+](=O)([O-])N1CC(Oc2ccc(F)c(F)c2)C1 | inactive
41 | Cc1ccc(-c2cccc(CN3CCCC3C(=O)NCc3ccc(C(F)(F)F)cc3)c2)cc1Cl (configuration not stated) | 31.6 µM (active)
42 | Cc1cnc(CCNS(=O)(=O)Cc2ccccc2F)n1Cc1ccccc1 | inactive

Row | SMILES | Potency
43 | COc1ccc(C(=O)N2CCC(N3C[C@H](O)C[C@H]3C(=O)NC3CCCCC3)CC2)cn1 | inactive
44 | Cn1c([C@H]2CCN(C3CCOCC3)C2)nc2ccccc21 | inactive
45 | CSc1ccc(-c2cccc(CN3CCC(N[S+](=O)([O-])c4cccs4)CC3)c2)cc1 | 12.6 µM (active)
46 | CNc1nc(C(=O)NCc2ccc3[nH]c(-c4ccc(F)cc4)c(C)c3c2)cs1 | 50.1 µM (active)
47 | COCC1CN(C(C)=O)CC12CCN(Cc1cccc(C#N)c1)CC2 (configuration not stated) | inactive
48 | O=C1CCN(Cc2ccncc2)CCCC(C(=O)Nc2cccc(F)c2)CCN1 (configuration not stated) | inactive
49 | CCCN1CCN(c2ccc(C(=O)N(C)Cc3ccc4ccccc4n3)cn2)CC1 | inactive
50 | Cc1cccc(C(=O)N[C@@H]2CN(c3ncccn3)C[C@H]2CO)n1 | inactive
51 | COc1ccc(-c2ccc3ncc(Nc4ccc(C(F)(F)F)cc4)n3n2)cn1 | 79.4 µM (active)
52 | CCOc1ccc(C(=O)N2C[C@@H](CO)[C@H](c3ccncc3)C2)cc1 | inactive
53 | CCNC(=O)O[C@@H]1CO[C@H]2[C@@H]1OC[C@@H]2NC(=S)Nc1cccc2ccccc12 | 79.4 µM (active)
54 | CN(C)C[C@@H]1CN(C2CCOCC2)C[C@H]1NC(=O)c1ccco1 | inactive
55 | O=c1[nH]c(C2CCCN(Cc3ccccn3)C2)nn1-c1ccc(Cl)cc1 (configuration not stated) | 3.16 µM (active)
56 | O=C(c1cc2ccccc2o1)N1CCC2(CNS(=O)(=O)c3cnccc3O2)C1 (configuration not stated) | inactive
57 | CCC(C)NC(=O)Cc1csc2nc(C)c(-c3cc(C)n(-c4ccc(C(C)C)cc4)n3)c(=O)n12 (configuration not stated) | inactive
58 | O=C(CCc1nnn2c1CN(C(=O)NCCc1ccccc1)CC2)NC1CC1 | inactive
59 | COc1ccc(F)cc1S(=O)(=O)N1[C@@H]2CC[C@H]1CC(NC(=O)c1ccc(F)cc1)C2 (some centres not stated) | inactive
60 | COc1ccc(-n2nc(C)c([C@H]3C=C[C@@H](OC(=O)Nc4cccc(F)c4)C3)c2C)cc1 | 28.2 µM (active)
61 | COc1ccc(CNC(=O)[C@@H]2Cc3cn(Cc4ccncc4)c4cccc(c34)[C@H](CC(C)C)N2)cc1 | 79.4 µM (active)
62 | Cc1nn(CCC#N)c(C)c1[C@@H]1C=C[C@@H](NS(=O)(=O)c2ccccc2)C1 | 25.1 µM (active)
